# Biological target: AMP-activated protein kinase, AMPK (Homo sapiens) (UniProt P54646+O43741+P54619+Q9UGJ0+Q9Y478+Q13131+Q9UGI9)
# Assay: AMP-dependent Kinase enzyme assay. An in vitro enzyme assay that detects ADP turnover that is directly proportional to AMPK activity. This uses naive AMPK that is activated during the assay with MK-8722
# Format: functional
# Set-up: scale not given: direction of the effect not stated beside the values
# Settings: 30 µM
row,SMILES,Percent Effect [%]
1,Cc1noc(C)c1C(=O)N1CCC(c2cc3cnccc3[nH]2)CC1,16.4
2,CC(C)(C)c1nc(CC(=O)NCCC(=O)Nc2ccncc2)cs1,-4.57
3,O=C(Cc1c[nH]c(=O)[nH]c1=O)N1CCCCC1CCc1cccc(O)c1 (stereo not given),1.27
4,c1csc(CN(Cc2ccsc2)CC2CCCO2)n1 (stereo not given),5.59
5,Cc1ccccc1SCC(=O)NC1CCC(O)CC1 (stereo not given),0.736
6,CCc1cc(=O)[nH]c(-c2ccc(NC(C)CN3CCOCC3)nc2)n1 (stereo not given),-2.92
7,CCc1cccc(C)c1NC(=O)NCCCN(CC)S(C)(=O)=O,22.2
8,Cc1noc(C)c1CC(=O)N[C@@H]1CC[C@@H](Oc2ccccc2)[C@@H]1O,5.13
9,COCCN1CCCC2(CCN(c3cc(C)c(C#N)c(C)n3)C2)C1=O (stereo not given),-7.22
10,CCn1ncc(CN2CCC(c3ncc(Cl)cc3S(C)(=O)=O)CC2)c1C,6.21
11,COCCCN1CCN(C(=O)C(c2cccc(F)c2)N(C)C)CC1 (stereo not given),-3.6
12,N#Cc1cccc(N2CCC(CO)(CCOc3ccccc3)CC2)n1,3.85
13,N#Cc1cccnc1N1CCC(Nc2ccccc2)C1 (stereo not given),4.61
14,O=C1NCCCC12CCN(Cc1ccc(-c3ccccc3)s1)C2 (stereo not given),6.83
15,Cc1cc(C)n(CC2CCN(CC(O)CN3CCOCC3)CC2)n1 (stereo not given),-1.36
16,Cc1cc(C(F)F)nn1CC(=O)NCc1nccn1C,5.16
17,CN(C)c1nc(N)nc(CN2CCC(c3nc4ccccc4o3)CC2)n1,-11.3
18,CCn1c(C2CCN(C(=O)c3ccc4cc[nH]c4c3)CC2)n[nH]c1=O,-10.8
19,Fc1ccc(C2(CNCC(F)F)CCOC2)cc1 (stereo not given),3.05
20,Cc1c(Br)cccc1NC(=O)N(C)CCO,-2.37

row,SMILES,Percent Effect [%]
1,CCn1cc(CN2CCC(c3ncc(Cl)cc3S(C)(=O)=O)CC2)c(C)n1,4.95
2,Cc1nc(C(C)C)sc1C(C)N(C)C(=O)c1ccc(=O)n(C)c1 (stereo not given),5.47
3,CN1CC(C(=O)NCCc2ccc3c(c2)OCCO3)CC1=O (stereo not given),2.3
4,O=C(O)CN(Cc1ccsc1)CC1CCCO1 (stereo not given),10.1
5,CCc1nnc(C(C)N2CCN(CCC(=O)NC3CC3)CC2)o1 (stereo not given),8.34
6,COc1ccc2c(c1)OCC(CNC1CCc3nc(C)nn3C1)=C2 (stereo not given),7.59
7,NC(=O)c1cc(C2CCCN(Cc3ccc4c(c3)OCCO4)C2)n[nH]1 (stereo not given),3.64
8,Cc1nnsc1CN1CC[C@@](O)(C2CCC2)[C@H](C)C1,-5.82
9,CC(C)c1nccn1CC1CCCN1Cc1nc2ccccc2n1C (stereo not given),4.02
10,COC(=O)c1ccoc1CN(C1CC1)C1CCS(=O)(=O)C1 (stereo not given),7.17
11,O=c1cc(N2CCNCC2)cnn1Cc1noc(C2CCCC2)n1,-1.96
12,CCc1nc(C)c(CC(=O)N2CCC3(CC2)OCCCC3OC)c(=O)[nH]1 (stereo not given),-123
13,O=C1CCCCCN1Cc1cccc(OC(F)F)c1,3.82
14,CC(C)[C@@H]1CN(C(=O)CN(C)Cc2ccc(F)cc2)C[C@H]1C(=O)O,0.85
15,CCc1ncc(CN2CCOC(Cc3cccc(F)c3)C2)cn1 (stereo not given),6.71
16,Cc1ccc(-c2cn(C3CCN(C(=O)[C@H]4CCCO4)CC3)nn2)cc1,-0.746
17,c1ccc(C2Cn3ccnc3CN2Cc2ncc[nH]2)cc1 (stereo not given),11.3
18,O=S(=O)(NCCCn1cncn1)c1ccc2c(c1)CCC2,8.86
19,Cn1cc(CN2CCC(c3ncc(Cl)cc3S(C)(=O)=O)CC2)cn1,9.1
20,COCCN(C)c1cnn(C)c(=O)c1Br,-10.9

# Source: ChEMBL document CHEMBL3988442, “University of Dundee, Small-Polar-MMV Screening Library” (2021)
